KB-3-1 cytotox: qHTS assay for MDR1-selective chemotherapeutics: Primary screen using the parental adenocarcinoma cell KB-3-1; Potency, µM (doses to about 46.1 µM), most hits filed as cytotoxic; KB-3-1 viability, CellTiter-Glo ATP luminescence, 72 h; 1.4% of 400,000 active; also: nearly all actives have a fitted effect of over 60% in size
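Parental KB-3-1 adenocarcinoma cells in phenol-red-free DMEM with 10% FBS were pin-treated with compounds at several concentrations, incubated 72 h at 37 °C, and viability read by CellTiter-Glo luminescence; concentration-effect curves were fitted after normalization.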
D3 ag: qHTS of D3 Dopamine Receptor Agonist: qHTS | D3R DiscoveRx beta-arrestin cells, luminescence, 90 min | 0.58% of 410,000 active | D(3) dopamine receptor (Homo sapiens), P35462 | AID 652048, 2013 | max activation, %; in the data active = max activation above about 30%
Target sequence (P35462 whole entry, looked up): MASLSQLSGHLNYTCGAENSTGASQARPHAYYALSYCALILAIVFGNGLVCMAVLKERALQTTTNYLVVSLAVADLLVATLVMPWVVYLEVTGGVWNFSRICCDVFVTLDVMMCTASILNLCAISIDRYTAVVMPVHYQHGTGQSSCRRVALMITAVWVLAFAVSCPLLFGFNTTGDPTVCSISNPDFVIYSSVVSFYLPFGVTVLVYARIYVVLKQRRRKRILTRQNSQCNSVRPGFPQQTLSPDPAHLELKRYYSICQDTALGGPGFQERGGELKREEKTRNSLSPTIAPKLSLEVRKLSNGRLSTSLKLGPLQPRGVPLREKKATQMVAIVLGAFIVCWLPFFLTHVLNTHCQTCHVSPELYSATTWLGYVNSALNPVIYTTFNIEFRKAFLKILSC
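Agonist-mode cell screen: cells plated at 1500/well and incubated overnight at 37 °C, then exposed to library compounds for 90 min at 37 °C. Detection reagent was added for 30–60 min at room temperature, and luminescence was read.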
D3 antag: qHTS of D3 Dopamine Receptor Antagonist: qHTS; D(3) dopamine receptor (Homo sapiens), P35462; D3R cells, DiscoveRx beta-arrestin luminescence, antagonist mode; stronger effect = lower value; max response, negative = inhibition, %; 2.5% of 360,000 active; AID 652054, 2013; in the data active = max response below about -50%; inconclusive = no clear call, values can overlap the other calls
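Cells plated overnight at 1500 cells/well, then exposed to library compounds with dopamine controls for 90 minutes at 37 degrees C. DiscoveRx reagent added for 30–60 minutes at room temperature; luminescence read, quantitative HTS format.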
MCF10A rereplic: A quantitative high throughput screen for small molecules that induce DNA re-replication in MCF 10a normal breast cells. MCF 10A DNA re-replication, Hoechst nuclear intensity, 48 h. Potency, µM (highest dose often 46.1 µM), actives largely listed as activators. 2.9% of 350,000 active. AID 624296, 2012; also: nearly all actives have a fitted effect of over 50% in size
SW480 rerep: A quantitative high throughput screen for small molecules that induce DNA re-replication in SW480 colon adenocarcinoma cells | SW480 DNA re-replication, Hoechst DNA content imaging, 48 h | Potency, µM (doses to about 46.1 µM), usual class: activators | 1.8% of 340,000 active; also: nearly all actives have a fitted effect of over 55% in size
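Readout is total intensity of Hoechst-stained nuclei, excited at 405 nm and collected at 500-530 nm. Compound treatment lasted 48 hr at 37 C in 5% CO2 before staining.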
KB-V1 cytotox: qHTS assay for MDR1-selective chemotherapeutics: Primary screen using the drug-selected MDR subline cells KB-V1; Potency, µM (highest dose often 46.1 µM), actives largely listed as cytotoxic; AID 1347076, 2019; KB-V1 MDR cells viability, CellTiter-Glo, 72 h; 3.4% of 400,000 active; also: nearly all actives have a fitted effect of over 60% in size
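Cytotoxicity toward P-gp-expressing KB-V1 cells was determined as loss of CellTiter-Glo luminescence after 72 h at 37 degrees C. Compounds were tested in quantitative HTS format across a concentration range, with curves fitted to normalized data.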
Hits are given with their value; i = inactive; ? = inconclusive; nt = no result shown; [ ] = another dose, or the depositor's remark. Most compounds without a hit are left out; they make up all but 8.9% or so of the library. Unless noted, calls follow the shape of the dose curve; as a rule, active = well fitted curve in the direction sought with a large enough effect; inconclusive = small, poorly fitted or top-dose-only effect, or another doubt; inactive = no such curve, though single readings can be large; an effect the other way counts as inactive or inconclusive.

SMILES	KB-3-1 cytotox	D3 ag	D3 antag	MCF10A rereplic	SW480 rerep	KB-V1 cytotox
Cc1ccc(N(CC(=O)N2CCCCCC2)S(C)(=O)=O)cc1	i	i	i	nt	nt	i
CCOC(=O)CSC1=C(C#N)C(=O)NC(c2ccc(OC)c(OC)c2)S1 (stereo not drawn)	i	i	-66.8	i	i	i
O=[N+]([O-])c1cccnc1N/N=C/c1ccccc1O	1.8µM	i	i	i	0.82µM	?
CCc1ccc(-c2nc(CN3CCCC(C(=O)NCCc4ccc(OC)c(OC)c4)C3)c(C)o2)cc1 (stereo not drawn)	23µM	i	i	?	i	2.3µM
CCCCOc1cccc(C(=O)Nc2ccc(NC(=O)c3cccs3)cc2)c1	i	i	i	7.3µM	6.5µM	i
COc1ccc(C)cc1Cn1nnc2ccccc21	i	i	i	i	i[9.22 µM]	i
O=C(NCCCn1ccnc1)c1nn2c(C(F)(F)F)cc(-c3ccccc3)nc2c1Cl	i	i	i	i	6.5µM	i
Cn1nc(C(F)(F)F)cc1C(=O)NC1CCCCCC1	i	40	i	i	i	i
CCOc1ccc(C(=O)c2cn(CC(=O)Nc3ccc(F)c(F)c3)c3cc4c(cc3c2=O)OCCO4)cc1	i	i	nt	nt	nt	i
CC(C)(C)C1CCC2(CC1)C(C#N)=C(SCC(=O)Nc1ccccc1)NC(=O)C2C#N (stereo not drawn)	?	i	i	9.2µM	?	i
CN1CCN(C2(CNC(=O)c3ccc([N+](=O)[O-])cc3)CCCCC2)CC1	nt	i	nt	nt	nt	nt
COc1cccc(CNC(=O)Cn2c(=O)n3nc(-c4cccc(F)c4)nc3c3ccccc32)c1	i	i	nt	nt	nt	i
CCOC(=O)Nc1cccc(OCC(=O)Nc2ccc(OC)cc2OC)c1	i	i	i	i	i	i
Cc1c(P(=S)(c2ccccc2)c2ccccc2)[n+]2ccccc2n1C/C=C/c1ccccc1	10.3µM	nt	nt	nt	nt	i
COc1ccccc1NC(=O)/C(=C/c1cccc([N+](=O)[O-])c1)c1ccccc1	i	i	i	?	i	5.8µM
O=C(O)c1ccc(-n2ncc(Cl)c(Cl)c2=O)cc1	i	i	i	nt	nt	?
COc1ccccc1-c1nnc(Nc2nc3c(OC)cccc3s2)o1	0.411µM	i	i	?	2.31µM	?
COc1ccc(C(=O)c2coc(-c3ccccc3C(=O)O)c2C(=O)O)cc1	i	i	i	i	i	i
O=S1(=O)c2ccc(Br)cc2N2CCC[C@@H]2CN1Cc1ccccc1	?	i	?	?	2.9µM	i
CCc1cccc(CC)c1-n1c(SCC(=O)N2CCc3ccccc32)nc(O)cc1=O	i	i	i	?	i	i
COc1cccc(OC)c1C1=CC(=O)C[C@H](c2ccc3c(c2)OCO3)C1	i	i	i	?	?	i
CCOC(=O)c1cnc2ccc(OCC)cc2c1N1CCN(c2ccccc2OC)CC1	?	34	i	18µM	i	?
O=C1/C(=C\c2cccc(O)c2O)SC(=S)N1Cc1ccccc1	?	i	i	?	18µM	?
COCCCNC(=O)CCCn1c(=O)c2cccn2c2cccnc21	nt	i	nt	nt	nt	nt
CCCNC(=O)c1cc(C2CCCCN2S(=O)(=O)c2ccc(OC)cc2)on1 (stereo not drawn)	i	i	i	nt	nt	i
SMILES	KB-3-1 cytotox	D3 ag	D3 antag	MCF10A rereplic	SW480 rerep	KB-V1 cytotox
CCOC(=O)CSC1=C(C#N)C(=O)NC(c2ccc(OC)cc2)S1 (stereo not drawn)	i	i	-57.5	i	i	i
CC(C)(C)c1nn(-c2ccccc2)c2[nH]c(=O)c(CNc3ccc4c(c3)OCCO4)cc12	i	i	-74.7	?	i	i
COC(=O)n1c(=O)oc2cc(S(=O)(=O)N3CCCCC3)ccc21	i	i	i	i	i	?
O=C(NCc1ccccc1CN1CCCC1)c1ccc(Cl)c(S(=O)(=O)N2CCCC2)c1	i	i	-50.2	?	?	i
CCOc1ccccc1CNC(=O)Cn1nc(N2CCN(c3ccccc3)CC2)ccc1=O	i	i	nt	nt	nt	i
Cc1cc(Cl)ccc1NC(=O)CCn1nc(C)c2c(C)n(-c3ccccc3)nc2c1=O	i	i	nt	nt	nt	i
CC(Sc1nc2ccccc2c(=O)n1CC1CCCO1)C(=O)NC(C)c1ccccc1 (stereo not drawn)	i	i	i	i	i	i
CCC(=O)N(c1nnc(SCC(=O)c2ccc[nH]2)s1)C1CC1	i	i	i	i	i	12µM
CC(C)C[C@H]1CN([C@@H](CC(C)C)CN2CCCC2CN2C(=S)NC[C@@H]2Cc2ccc(O)cc2)C(=S)N1CC1CCCCC1 (stereo partly drawn)	?	i	i	?	i	20.6µM

Compound activity from PubChem.
